# Assay outcomes (PubChem BioAssay)
# D2 PAM-1: positive allosteric modulators of human D2 dopamine receptor; HEK293 T-REx D2, calcium flux, EC20 dopamine potentiation; potentiation, % at 10 µM; actives 0.34% (n = 340,000); AID 485347;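 active means potentiation over 3 SD above the plate norm, cut at about 30% in these data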; further: 0% is about no effect
# Target sequence (P14416 whole entry, looked up): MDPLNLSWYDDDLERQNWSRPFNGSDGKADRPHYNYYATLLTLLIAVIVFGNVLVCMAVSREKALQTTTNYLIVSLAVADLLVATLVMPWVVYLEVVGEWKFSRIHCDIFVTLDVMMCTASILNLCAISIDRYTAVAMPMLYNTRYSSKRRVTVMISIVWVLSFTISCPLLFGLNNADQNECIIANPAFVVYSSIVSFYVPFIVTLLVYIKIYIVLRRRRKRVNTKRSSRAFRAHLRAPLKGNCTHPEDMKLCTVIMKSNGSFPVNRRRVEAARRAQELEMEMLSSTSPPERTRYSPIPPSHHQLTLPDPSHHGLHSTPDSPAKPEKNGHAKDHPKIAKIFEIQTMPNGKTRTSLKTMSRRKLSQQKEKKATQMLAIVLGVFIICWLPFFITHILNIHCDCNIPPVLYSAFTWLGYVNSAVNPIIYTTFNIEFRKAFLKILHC
#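 Primary screen. Calcium kinetics in induced HEK293 T-REx D2 cells: compound pre-addition 180 s, EC20 dopamine, 180 s more.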
# D2 ag-1: agonists of human D2 dopamine receptor (beta-arrestin); P14416; DiscoveRx PathHunter D2 beta-arrestin, luminescence, 90 min; 100% = 57 uM dopamine signal; activation, % (no concentration beside the values); actives 0.084% (n = 360,000); in the data active means activation above about 40%; inconclusive means between about 15% and that limit
#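 DiscoveRx PathHunter D2 beta-arrestin cells (2,100/well) attached overnight, then compound-stimulated 90 min at 37 C in HBSS/10 mM HEPES/0.1% Tween-20 buffer; beta-galactosidase complementation read by luminescence after 1 h at ambient temperature. Dopamine 57 uM final (EC100) as control.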
# D2 ag-2: D2 dopamine receptor (human) agonism | HEK293 T-REx D2 cells, calcium flux agonist mode | activation, % at 2 µM | actives 0.53% (n = 340,000) | AID 485358;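 active means activation over 3 SD above normal in the single-dose calcium agonist read, cut at about 30% in these data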; further: 0% is about no effect
#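 Calcium-flux readout, 1 cycle/sec over 180 s following compound pin transfer, in inducible HEK293 Trex D2 cells (force-coupled); dopamine controls included. Positive calcium responses during this window marked compounds as potential agonists.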
# D2 antag: D2 dopamine receptor (human) antagonism | actives 2% (n = 340,000) | inhibition, % at 10 µM | AID 485344 | HEK293 TREx D2 cells, calcium flux, dopamine EC80; in the data active means inhibition above about 30%; inactive means below that, where a call was filed; further: 0% is about no effect
#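 Inhibition of EC80 dopamine-driven calcium flux, recorded kinetically, defines activity here; cells are a tetracycline-induced HEK293 T-REx line expressing force-coupled D2.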
# D2 PAM-2: human D2 receptor positive allosteric modulation; P14416; DiscoveRx D2 beta-arrestin cells, luminescence, 90 min; 100% = 57 uM dopamine signal; potentiation, % (concentration not given with the values); actives 0.23% (n = 360,000); AID 624464; in the data active means potentiation above about 50%; inconclusive means mostly about 30% to 49%
#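 D2 cells co-treated with compound plus 50 nM dopamine (EC20) for 90 min at 37 deg C to detect potentiation. Beta-arrestin recruitment was read as enzyme-fragment luminescence after 1 h at ambient temperature. Full response was set by 57 uM dopamine.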
# * hit, by the source's call; u = inconclusive; x = not tested or not shown. Compounds with a hit are over-represented: about 2.4% of the library has one in this group of screens.
SMILES,D2 PAM-1,D2 ag-1,D2 ag-2,D2 antag,D2 PAM-2
CCNc1ccc2noc3c2c1C(=O)c1ccccc1-3,x,11,x,x,70*
CCCCNC(=O)CCn1c(=O)c2cccn2c2cccnc21,4,x,1,x,x
O=C(CCN1CCC(c2ccccc2)C1)c1ccc2c(c1)OCCO2 (stereo not drawn),-31,-7,14,87*,-38
Cc1ccc(S(=O)(=O)N2CCN(CC(=O)N3CCOCC3)CC2)cc1,10,-8,0,-6,-3
Cn1c(SCC(=O)Nc2ccc(Cl)cc2F)nnc1-c1ccco1,-12,4,-2,40*,-5
Cc1cc(-c2ccc(C(C)C)c(S(=O)(=O)Nc3ccccn3)c2)on1,-4,4,-1,31*,-3
O=C(NCc1cccc(F)c1)c1ccccc1NC(=O)c1nsc2ccccc12,9,x,0,x,x
O=C(Nc1nccs1)c1cccc(N2C(=O)c3cccc4c([N+](=O)[O-])ccc(c34)C2=O)c1,6,14,6,-1,75*
Cc1oc(-c2ccccc2F)nc1CS(=O)(=O)CC(=O)NCCCN1CCN(C)CC1,0,-1,1,10,-8
COc1ccc(C(=O)/C=C/Nc2ccc(S(=O)(=O)Nc3cc(OC)nc(OC)n3)cc2)c(OC)c1,7,-2,0,31*,2
O=C(CSc1nc2c(c(=O)[nH]1)CCCC2)Nc1ccc(Br)cc1,4,x,0,x,x
Brc1cc2c(cc1C1Nc3ccccc3C3C=CCC31)OCO2 (stereo not drawn),-2,0,0,6,-4
Cc1ccn2c(NC3CCCCC3)c(C(C)C)nc2c1,6,0,0,1,-3
Cc1cccc(C)c1OCC(=O)N/N=C/c1cc2c(cc1[N+](=O)[O-])OCO2,-8,0,-3,30*,1
CC1CCN(S(=O)(=O)c2ccc3c(c2)oc(=O)n3CC(=O)NC(C)c2ccccc2)CC1 (stereo not drawn),3,x,0,x,x
CCc1cc2c(=O)oc(-c3ccc(Br)cc3)nc2s1,11,-3,-1,33*,-6
CC(=O)c1cccc(NC(=O)Cn2nc(C(F)(F)F)c3c2CCC3)c1,x,x,-1,x,x
COC(=O)c1cc(NC(=O)CN(c2ccccc2OC)S(=O)(=O)c2ccccc2)ccc1Cl,-4,-2,1,36*,-7
CC(=O)c1ccc(OCCCC(=O)Nc2cc(S(=O)(=O)N(C)C)ccc2C)cc1,-17,-4,1,19,-31
COCCn1nnnc1C(c1cc2cccc(C)c2[nH]c1=O)N1CCN(c2ccccc2F)CC1 (stereo not drawn),-11,-1,12,34*,-38
COc1ccc(/C=C2/N=C(SCC(=O)Nc3cc(C)on3)N(c3ccccc3)C2=O)cc1,1,0,-1,32*,7
Cc1nnc(C)c2c(C)n(-c3ccc4ncccc4c3)c(C)c12,1,2,0,32*,-3
COc1ccccc1N1CCN(C(=O)C(=O)c2cn(CC(=O)N3CCCCCC3)c3ccccc23)CC1,-18,4,0,38*,-27
O/N=C1\CCCc2ccccc21,4,2,0,-12,-3
Cc1ccc(Sc2ccc(N3CCC(C(=O)Nc4ccc(Cl)cc4)CC3)nn2)cc1,-6,x,0,x,x
SMILES,D2 PAM-1,D2 ag-1,D2 ag-2,D2 antag,D2 PAM-2
N#CCCN(C(=O)COC(=O)CSc1ccc(Cl)cc1)c1ccccc1,x,-6,x,x,-10
COc1ccccc1N1CCN(Cc2ccc(O)c3ncccc23)CC1,16,-10,0,-26,-28
O=C(Cc1csc(Nc2nc(=S)[nH]c3ccccc23)n1)NCc1ccc(Cl)cc1,-16,0,0,10,-1
Cc1ccc(/C=C/C(=O)Oc2ccc(C#N)cc2)o1,3,x,0,48*,x
COc1ccc(NS(=O)(=O)c2ccc(N3CC(O)=C(c4ccccc4)C3=N)cc2)cc1,1,-6,-1,3,7
Cn1c(C(=O)N2CCC(C(=O)N3CCN(Cc4ccc5c(c4)OCO5)CC3)CC2)cc2sccc21,10,-2,5,-13,-4
CC(=O)Oc1cccc(N2C(=O)c3cccc4c([N+](=O)[O-])ccc(c34)C2=O)c1,-2,41*,2,4,107*
